# Bioassay records deposited in PubChem by National Center for Advancing Translational Sciences (NCATS).
# In the library only some 7.3% were active in any assay of this set; here they are far more common.
# Tau FP inhib: tau fibrillization inhibition (FP) | K18 P301L tau heparin fibrillization, Alexa594 FP, 6 h | Potency, µM (doses to about 57.7 µM), inactives show at the top dose activity, negative = inhibition, actives largely listed as inhibitors | AID 1468 | actives 0.39% (n = 280,000) | P10636; also: nearly all actives have a fitted effect of over 55% in size
# Target sequence (P10636 561-689 P618L limits assumed): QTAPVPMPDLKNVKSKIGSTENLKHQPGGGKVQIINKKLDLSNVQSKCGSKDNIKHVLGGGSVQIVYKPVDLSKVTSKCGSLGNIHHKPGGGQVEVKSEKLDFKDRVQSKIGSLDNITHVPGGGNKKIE
#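 Human tau K18 […] P301L fragment, 15 uM unlabeled plus 0.24 uM Alexa 594-labeled tau (final), with compound and 20 uM heparin in 100 mM sodium acetate pH 7; 6 hr at 37 C, then Alexa 594 FP read.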
# RORg inh: blocks mouse ROR gamma transcriptional activity; P51450; Drosophila S2 Gal4-RORgamma UAS-luciferase reporter, 20 h; Potency, µM (series often up to 53.6 µM), for the others: at the top dose activity change, negative = inhibition, most hits filed as inhibitors; actives 5.4% (n = 310,000); also: nearly all actives have a fitted effect of over 60% in size
# Target sequence (P51450 whole entry, looked up, the tested form may be a part): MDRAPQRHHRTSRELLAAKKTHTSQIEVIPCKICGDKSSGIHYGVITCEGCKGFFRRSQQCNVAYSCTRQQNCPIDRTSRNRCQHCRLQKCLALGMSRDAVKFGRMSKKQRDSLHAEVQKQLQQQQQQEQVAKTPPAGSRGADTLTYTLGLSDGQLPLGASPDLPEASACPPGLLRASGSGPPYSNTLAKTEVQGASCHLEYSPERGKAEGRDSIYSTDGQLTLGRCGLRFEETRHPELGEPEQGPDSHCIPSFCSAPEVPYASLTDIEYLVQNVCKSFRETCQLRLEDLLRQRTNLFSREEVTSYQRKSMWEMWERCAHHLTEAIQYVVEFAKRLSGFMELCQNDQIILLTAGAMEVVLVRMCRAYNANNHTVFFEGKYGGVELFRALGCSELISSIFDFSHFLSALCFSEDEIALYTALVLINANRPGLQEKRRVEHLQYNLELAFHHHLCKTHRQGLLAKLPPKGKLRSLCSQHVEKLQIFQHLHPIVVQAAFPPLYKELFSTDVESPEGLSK
#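 Compounds are pin-transferred onto Drosophila Schneider cells expressing a copper-inducible Gal4–ROR gamma transactivation domain fusion. After 1 hr, copper sulfate is added to 700 uM final; luciferase is read 20 hr later.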
# VP16 counter: inhibits Gal4-VP16 luciferase reporter, ROR gamma counter-screen. Drosophila S2 Gal4-VP16 UAS-luciferase, luminescence, 20 h. Potency, µM (titrated, usually from 53.6 µM), for inactives: at the top dose activity, negative = inhibition, most hits filed as inhibitors. actives 3.5% (n = 310,000);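 also: Gal4-VP16 expression switched on by copper sulfate through the metallothionein promoter; nearly all actives have a fitted effect of over 50% in size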
# Tau ThT inhib: blocks human tau fibril formation measured by thioflavin T. actives 2.1% (n = 270,000). recombinant tau K18 P301L, heparin-induced fibrillization, ThT fluorescence. Potency, µM (top dose mostly 57.4 µM), inactives show top-dose activity, negative = inhibition, hits mostly inhibitors. P10636; also: nearly all actives have a fitted effect of over 55% in size
#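 Fibril formation assay: tau K18 P301L at 15 uM with trace Alexa 594 label, heparin inducer 20 uM, pH 7 sodium acetate buffer, 37 C for 6 hr; endpoint ThT signal.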
# Tau fluor counter: counter-screen for tau fibril formation inhibitors. tau K18 P301L Alexa594 fluorescence, heparin fibrillization. Potency, µM (titrated, usually from 57.7 µM), without a hit: at the highest dose activity change, negative = decrease. actives 0.93% (n = 280,000); also: nearly all actives have a fitted effect of over 55% in size
#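 Human tau K18 P301L (15 uM unlabeled, 0.24 uM Alexa 594-labeled) in 100 mM sodium acetate pH 7 with 20 uM heparin, 6 hr at 37 C. ThT 30 uM added, 1 hr ambient; Alexa 594 FP and total fluorescence read at 555/632 nm.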
# Numbers without * were called inactive; ? = inconclusive; . = no result shown; [ ] = remark or other dose. Calls follow the shape of the dose curve; as a rule, active = well fitted curve in the direction sought with a large enough effect; inconclusive = small, poorly fitted or top-dose-only effect, or another doubt; inactive = no such curve, though single readings can be large; an effect the other way counts as inactive or inconclusive. % is scaled to controls: 0 for no effect and ±100 for the full control effect; potency is read from the fitted curve at half-maximal effect.
SMILES,Tau FP inhib,RORg inh,VP16 counter,Tau ThT inhib,Tau fluor counter
Cc1ccc(-n2c(COCC(=O)O)nc3cccnc32)cc1,7%,.,.,4%,6%
CCN(CC)c1c([N+](=O)[O-])c(=O)n(C)c2ccccc12,-6%,1%,-3%,-14%,-10%
COC(=O)C1=C(O)/C(=C\c2ccc(CNS(=O)(=O)c3ccccc3)o2)N=C1C,?,4%,3%,14µM*,?
O=C(Nc1cccc(Br)c1)c1cc2ccccc2o1,-13%,18%,4%,-20%,-23%
CN1CCc2c(sc3ncn4nc(-c5ccccc5O)nc4c23)C1,?,-45%,-1%,28µM*,-26%
COC(=O)CN1C(=O)C2(C(C#N)=C(N)Oc3c2c(C)nn3-c2ccccc2)c2ccccc21 (configuration not stated),?,?,?,28µM*,-25%
CCOc1ccc(C(=O)C2CCN(C(=O)c3ccccc3C(=O)O)CC2)cc1,0%,-5%,8%,-9%,-5%
C/C(=N\NC(=S)Nc1ccc(C)cc1)c1cccc(N)c1,3%,2.8µM*,13µM*,?,?
Clc1ccc2ccc3cccnc3c2n1,.,13µM*,?,.,.
Cc1ccc(NC(=O)CCS(=O)(=O)c2cc(Br)cc3c2N(C(=O)C2CC2)CC3)cc1,-7%,.,.,-3%,-11%
Clc1cccc(CSc2nnc(-c3cccnc3)n2Cc2ccco2)c1,2%,16µM*,?,1%,-1%
Cc1[nH]c2ccccc2c1SCCNC(=O)c1ccc(S(=O)(=O)N2CCCC2)cc1,6%,?,4%,-15%,16µM*[quencher]
COc1ccc(-c2cn3c4c(sc3n2)CCCC4)cc1,13%,11µM*,10µM*,?,-29%
Cc1nc2c(-c3ccc(F)cc3)c(C)[nH]n2c(=O)c1Cl,.,11µM*,11µM*,.,.
COc1ccc(NS(=O)(=O)c2cc(NC(=O)c3cccs3)ccc2N2CCCC2)cc1,?,19%,-7%,-12%,16µM*[quencher]
COC(=O)[C@H](Cc1ccccc1)NC(=O)[C@@H](C)CO,-1%[11.6 µM],10%[10 µM],-5%[10 µM],-6%[11.5 µM],-8%[11.6 µM]
Cc1cc(C)n2[nH]c(=O)c(N=Nc3ccc(S(N)(=O)=O)cc3)c2n1,-1%,-31%,-7%,?,-2%
Cc1[nH]c(=S)sc1Cc1ccc(Cl)c(Cl)c1,-2%,16µM*,?,-22%,-23%
CC(Cc1cccs1)NC(=S)Nc1ccccc1 (configuration not stated),-4%,4.5µM*,7.1µM*,0%,-1%
O=S(=O)(NCCSc1ccccn1)c1ccc(Br)cc1,-5%,8.9µM*,11µM*,2%,-11%
O=C(O)CCCN1C(=O)/C(=C\c2ccccc2OCc2ccccc2)SC1=S,.,17%,14%,.,.
Cc1cccc(C(=O)Nc2nnc(S(=O)(=O)N3CCOCC3)s2)c1,5%,27%,-11%,3.5µM*,-26%
Cc1[nH]oc(=O)c1N=Nc1ccccc1,?,-35%,-10%,25µM*,-16%
CCn1cc(S(=O)(=O)c2ccc(OC)cc2)c(=O)c2cc(F)c(N3CCC(C)CC3)cc21,-5%,.,.,-12%,-17%
CC(C)(O)c1[nH]c2ccc(C#N)cc2c1C(C)(C)O,.,6%,2%,.,.
SMILES,Tau FP inhib,RORg inh,VP16 counter,Tau ThT inhib,Tau fluor counter
O=C1NN(C(=O)Nc2ccc(Br)cc2)C(c2ccccc2)C1c1ccccc1 (configuration not stated),.,8%,5%,.,.
Cc1ccn(CCNC(=O)C2CCC(=O)N(Cc3ccc(Cl)cc3)C2)n1 (configuration not stated),.,-3%,2%,.,.
CSc1ncccc1C(=O)Nc1nccs1,.,10µM*,-16%,.,.
Cc1ccc(OCCn2c(NC(=O)c3ccco3)nc3ccccc32)cc1,-3%,1.6µM*,2µM*,-8%,-11%
C=CCOc1ccc(C2NC(=S)NC(c3ccccc3)=C2C(C)=O)cc1OC (configuration not stated),10%,14µM*,-4%,0%,3%
Cc1onc(-c2ccccc2Cl)c1C(=O)Nc1ccccc1,-1%,-39%,-1%,-8%,-7%
Cc1ccc(-c2nc(C)c(CCNS(=O)(=O)c3ccc(F)c(C(F)(F)F)c3)s2)cc1,-2%,.,.,-3%,?
COc1ccc(NC(=O)Cn2cnc3ccc(S(=O)(=O)N4CCC(C)CC4)cc3c2=O)cc1Cl,?,.,.,-3%,?
CCOc1ccc2nc(NC(=O)Cc3cccs3)sc2c1,-10%,?,?,-17%,?
O=C(N/N=C/c1ccc([N+](=O)[O-])s1)c1ccccc1,4%,0.79µM*,1.3µM*,?,-19%
O=C(Oc1ccc2ccccc2c1)c1ccco1,-9%,4%,-9%,-16%,-8%
Cc1ccc(NC(=O)C2CCC(CNS(=O)(=O)c3ccc4c(c3)CCCC(=O)N4)CC2)cc1F (configuration not stated),-3%,.,.,4%,-9%
Cc1cc(C)nc(NS(=O)(=O)c2ccc(NC(=O)CSc3nc(-c4ccccc4)c(C#N)c(=O)[nH]3)cc2)n1,-2%,18%,-10%,1%,-4%
CSc1ccccc1NC(=S)Nc1cccc(C(F)(F)F)c1,-21%,-109%,?,5%,-18%
Clc1ccc(N=c2ssnc2Cl)cc1,18µM*,?,11µM*,13µM*,-22%
COc1ccccc1/C=C\C=N\n1c(-c2ccc(Cl)cc2)n[nH]c1=S,-12%,1.6µM*,?,7%,-10%
C/C(CC(=O)N1CCN(C=O)CC1)=N\NC(=O)c1ccc(Cl)cc1,-4%,?,11µM*,-8%,0%
COc1ccc(C(=O)NCC(c2cccnc2)N2CCc3ccccc32)cc1OC (configuration not stated),-6%,.,.,13%,6%
Cc1ccc(S(=O)(=O)NCCC2=CCCCC2)cc1C(N)=O,.,?,7.9µM*,.,.
O=C(Nc1nnc(SCC(=O)N2CCOCC2)s1)c1ccccc1Cl,3%,10µM*,6.3µM*,-4%,2%
COC(=O)c1nc(NC(=S)NC(=O)c2cccs2)sc1C,.,4µM*,4.5µM*,.,.
